Measurements published in the OligoGym collection.

Assays:
Test in all cases: pooled miR-30 sensor sort-seq; sequence = guide strand
Settings in all cases: shRNA
[1] = molecular target: ENO2
[2] = molecular target: ENPP7
[3] = molecular target: ENAM
[4] = molecular target: ENTHD1
[5] = molecular target: EPC2
[6] = molecular target: EPB41
Further: reference of the scale not given here.

TACATTGGCTGTGAACTTGGAC
sensor-assay potency score (higher = more potent) [1]: 0.428

TTCTTGTAGACGTGGAGCTTGG
sensor-assay potency score (higher = more potent) [2]: -0.97

TTCATGTCCATGTCCTTGTTGT
sensor-assay potency score (higher = more potent) [2]: -0.0468

TAGAGCTAGTGGATTGTCCTTG
sensor-assay potency score (higher = more potent) [3]: 0.779

TTCTCTTGCTCCACCACAGAGA
sensor-assay potency score (higher = more potent) [1]: -1.02

TTGAACTGGACGTTAATTCTCC
sensor-assay potency score (higher = more potent) [2]: -0.264

TTAAGTTCTTGGATCACTGTGC
sensor-assay potency score (higher = more potent) [4]: 0.62

TTGCGCGCGATGCTCTCCCGGA
sensor-assay potency score (higher = more potent) [2]: -1.29

TTGTCCTTGATGACTCCCTTGA
sensor-assay potency score (higher = more potent) [1]: -0.328

TTTGCCTAAGTAACGCTGTTTG
sensor-assay potency score (higher = more potent) [1]: -1.32

TTTCTCTTGCTCCACCACAGAG
sensor-assay potency score (higher = more potent) [1]: -1.22

TCTAACACCTCAGCACACCAAC
sensor-assay potency score (higher = more potent) [1]: -0.842

TTGAGCAGCAGACAGTTGCAGG
sensor-assay potency score (higher = more potent) [1]: -0.936

ATTGGTGGCATCCTTGCCGTAT
sensor-assay potency score (higher = more potent) [1]: -0.654

TAGTTTGAAAGATACTTGCTAA
sensor-assay potency score (higher = more potent) [4]: -0.328

TTGAGTGTATGGTAGACCTCTG
sensor-assay potency score (higher = more potent) [1]: -0.0986

TAGAGATCCACCTCCACTGTGG
sensor-assay potency score (higher = more potent) [1]: 0.0832

TATAGAGATCCACCTCCACTGT
sensor-assay potency score (higher = more potent) [1]: -0.931

TGATGTATCGGGAAGGATCAGT
sensor-assay potency score (higher = more potent) [1]: -0.0535

TAGTCCCTGACAAAGTCCTGGT
sensor-assay potency score (higher = more potent) [1]: -0.652

TAGGGCAGCTTCACCTTGCTGG
sensor-assay potency score (higher = more potent) [2]: -0.078

TTTGTCTCCATCCCTCAGCTCC
sensor-assay potency score (higher = more potent) [1]: -0.755

TTTCTCTAAACACTTGCTGTGC
sensor-assay potency score (higher = more potent) [5]: -0.595

TTAGCTGCTCGGTAACTGGGAA
sensor-assay potency score (higher = more potent) [6]: -0.397

TAGTTTTACATTCTTGAACTTT
sensor-assay potency score (higher = more potent) [5]: -0.105

TTATTGTTCACAGTCTGCCCTG
sensor-assay potency score (higher = more potent) [5]: -0.344

TTCTTTGCCTTCTTCCTCGGAC
sensor-assay potency score (higher = more potent) [6]: -0.102

TTGAGGTACATTCTTCACTATC
sensor-assay potency score (higher = more potent) [5]: -1.27

TTCTTCACTATCACTGTCCTGT
sensor-assay potency score (higher = more potent) [5]: 0.612

ATCTTCTCTGAGTTCTTCCTGA
sensor-assay potency score (higher = more potent) [6]: -0.459

TTGCTGTTTCTGCTGAAGCTGG
sensor-assay potency score (higher = more potent) [5]: -1.06

TATAACTCTTTTTCTGATCTAC
sensor-assay potency score (higher = more potent) [5]: 0.207

TTGATCTCCTCTTGACTCTTGT
sensor-assay potency score (higher = more potent) [6]: 0.588

TTGACAAGATTCCTCCTGCTGA
sensor-assay potency score (higher = more potent) [6]: -0.541

TAGAATAATCTTGAAAGTCTGA
sensor-assay potency score (higher = more potent) [6]: 0.113

TTTTTCAGCTCACTGATGCTGG
sensor-assay potency score (higher = more potent) [6]: 0.147
